Results published in PubChem BioAssay AID504339 (National Center for Advancing Translational Sciences (NCATS), 2011).
The whole screen tested about 390,000 compounds, of which about 17,000 (4.4%) were called active. Another 8% or so got no clear call; they are omitted. The call rests on the fitted dose curve; in most records, active means well fitted inhibition curve with a large enough effect; inconclusive means small, poorly fitted or top-dose-only effect; inactive means no such curve, though single readings can be large or run the other way. Shown is part of a subset that was picked to be rich in actives. A call without a number means that no potency is given here.

Target: Lysine-specific demethylase 4A (Homo sapiens) (UniProt O75164)
Sequence (O75164 whole entry, looked up, the tested form may be a part): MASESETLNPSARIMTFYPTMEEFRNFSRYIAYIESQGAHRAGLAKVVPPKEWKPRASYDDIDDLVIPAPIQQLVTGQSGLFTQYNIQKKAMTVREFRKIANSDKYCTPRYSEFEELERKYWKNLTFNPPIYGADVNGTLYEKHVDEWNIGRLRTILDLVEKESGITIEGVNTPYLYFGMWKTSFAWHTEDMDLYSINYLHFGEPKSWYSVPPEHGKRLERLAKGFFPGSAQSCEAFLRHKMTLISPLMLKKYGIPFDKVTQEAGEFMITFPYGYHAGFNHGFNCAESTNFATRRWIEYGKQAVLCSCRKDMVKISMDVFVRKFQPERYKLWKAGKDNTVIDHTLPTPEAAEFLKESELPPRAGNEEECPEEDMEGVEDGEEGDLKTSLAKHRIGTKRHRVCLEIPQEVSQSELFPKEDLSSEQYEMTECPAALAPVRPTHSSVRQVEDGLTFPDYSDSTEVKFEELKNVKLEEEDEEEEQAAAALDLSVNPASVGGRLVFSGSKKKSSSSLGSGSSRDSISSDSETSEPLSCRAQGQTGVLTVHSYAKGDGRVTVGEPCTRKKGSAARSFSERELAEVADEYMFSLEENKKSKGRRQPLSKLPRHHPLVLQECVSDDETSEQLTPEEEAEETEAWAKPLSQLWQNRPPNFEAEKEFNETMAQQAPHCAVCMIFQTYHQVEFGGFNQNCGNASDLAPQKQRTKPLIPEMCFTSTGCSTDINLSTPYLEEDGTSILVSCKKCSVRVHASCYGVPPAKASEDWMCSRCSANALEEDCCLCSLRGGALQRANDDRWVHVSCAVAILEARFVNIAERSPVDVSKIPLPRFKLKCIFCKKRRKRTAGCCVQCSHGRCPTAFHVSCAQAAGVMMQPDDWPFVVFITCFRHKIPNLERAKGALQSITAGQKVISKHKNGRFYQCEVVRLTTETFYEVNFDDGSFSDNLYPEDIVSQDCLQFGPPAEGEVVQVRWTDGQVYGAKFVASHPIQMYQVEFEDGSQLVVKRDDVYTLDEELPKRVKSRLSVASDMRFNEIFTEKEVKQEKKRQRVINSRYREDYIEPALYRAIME
Experiment: qHTS Assay for Inhibitors of JMJD2A-Tudor Domain; further: nearly all actives have a fitted effect of over 50% in size
Conditions: AlphaScreen JMJD2A-Tudor / H3K4me3 peptide binding; series mostly up to 114 µM
Source text: JMJD2A is a jumonji-domain-containing lysine demethylase that uses Fe(II) together with 2-OG to effect oxidative demethylation of histones. Methylation is one of many […] modification that affect epigenetic transcription. […] It is proposed that the functions of JmjD2A binding to the histones, is to maintain marks after they are installed and to spread the modifications by […], establishing a self-propagating cycle for rapid methylation over a large area of chromatin. […] Thus, small molecule targeting of the JMJD2A-tudor domain interaction with its target methylhistone mark is expected to enable sophisticated experiments probing the fine regulatory pathways leading to selective demethylation of a given methyllysine locus based on the methylation state of adjacent histone marks. A quantitative high throughput AlphaScreen has been developed to identify small molecule inhibitors based on a protocol published by NCGC and SGC [4].
Although AlphaScreen has significant advantages with its utility in a variety of epigenetic target assays, the primary screening data provided in this deposition should be used with caution due to the prevalence of screening artifacts. The top compound concentration tested was high (>100uM) in this assay, which increases number of actives and potential artifacts. An AlphaScreen counterscreen is highly recommended to be run against any putative actives to eliminate non-specific artifacts. Alternatively, one can use other AlphaScreen assays in PubChem to filter out promiscuous hits.
[1] Lee, J. et al. Distinct binding modes specify the recognition of methylated histone H3K4 and H4K20 by JMJD2A-tudor. Nat Struct Mol Biol. 15(1); 109-11. 2008. PMID: 18084306
[2] Yasgar, et al. Compound Management for Quantitative High-Throughput Screening. JALA. 2008 Apr;13(2):79-89. PMID: 18496600
[3] Inglese, et al. Quantitative high-throughput screening: a titration-based approach that efficiently identifies biological activities in large chemical libraries. Proc Natl Acad Sci. 1;103(31):11473-8. 2006. PMID: 16864780
[4] Quinn et al. A homogeneous method for investigation of methyl-dependent protein-protein interactions in epigenetics. Nucleic Acids Res., 38(2):e11. 2010. PMID: […]
[5] Baell,Holloway. New substructure filters for removal of pan assay interference compounds (PAINS) from screening libraries and for their exclusion in bioassays. J Med Chem. 53(7):2719-40. 2010. PMID: 20131845
NIH Molecular Libraries Probe Production Network [MLPCN]
NIH Chemical Genomics Center [NCGC]
Structural Genomics Consortium (SGC)
To each well of a 1,536w plate, 2ul of JMJD2A-Tudor (final 100nM) and 1ul biotinylated histone peptide methylated at Lys4 [b-H3(1-18)K4me3] (final 50nM) were added in 1x PBS buffer, pH 7.4, containing 0.01% Tween-20, using a nanoliter dispenser. Formation of a protein-peptide complex proceeded at room temperature for 30 min. A Kalypsys pin-tool transferred 23nl of library compound solution in DMSO to each well. Following a 30 min incubation of the protein-peptide complex with compounds at room temperature, a mixture of 40 µg/mL each streptavidin-coated donor and nickel chelate acceptor AlphaScreen beads (final 10 µg/mL) was added in a 1ul dispense for a final volume of 4ul, followed by a brief centrifugation (1000 rpm, 1 min). Plates were incubated protected from the light for 20 min at room temperature. Microplates were then read on an EnVision multilabel plate reader using the 1,536 plate HTS AlphaScreen aperture (excitation time 80 ms, measurement time 240 ms).
Potency means the concentration at half of the fitted maximal effect.

SMILES	Potency
COc1ccc(CCNC(=O)CCCn2c(=O)c3ccccc3n(Cc3ccc(C)cc3)c2=O)cc1OC	inactive
Cc1ccc2oc(=O)c3cnn(CC(=O)NCc4ccccc4Cl)c3c2c1	inactive
CCCCCCCCCOC1OC(CO)C(O)C(O)C1NC(C)=O (centres undefined)	inactive
Cc1cc2nc(-c3ccc(NC(=O)c4cc5ccccc5o4)cc3)oc2cc1C	inactive
CCOC(=O)c1ccc(NC(=O)C2CC(=O)N(c3ccc(C(C)C)cc3)C2)cc1 (centres undefined)	inactive
CCc1nn(CC(=O)N2CCN(c3ccc(Cl)cc3)CC2)c(=O)c2cc3occc3n12	inactive
COc1ccc(CCNC(=O)Cn2c(=O)n(-c3ccccc3)c(=O)c3c(C)c(C)sc32)cc1OC	inactive
COc1ccc(CC(=O)N2CC(=O)Nc3ccc(Br)cc3C2c2ccc(F)cc2)cc1OC (centres undefined)	inactive
O=C(NCc1ccccc1)c1cc(-c2cccc(Cl)c2)on1	inactive
COc1ccccc1-c1cc(C(F)(F)F)nc(S(=O)(=O)CCCC(=O)Nc2cc(C)ccc2O)n1	inactive
COc1ccc(C(=O)N2CCCCC2C(=O)Nc2ccc(-n3nc(C)cc3C)cc2)o1 (centres undefined)	15.8 µM (active)
CCc1cccc(-n2nnc(-c3nsc(NC(=O)c4ccc(C)cc4)n3)c2C)c1	inactive
CCOc1cc(C2C(C(=O)Nc3ccc(OC)cc3)=C(C)Nc3nc(SC)nn32)ccc1O (centres undefined)	inactive
COc1cc(C(=O)NCC(c2ccc(Cl)cc2)N2CCOCC2)cc(OC)c1OC (centres undefined)	inactive
NCC(=O)c1cccc2ccc[n+]([O-])c12	inactive
Cc1noc(C)c1-c1ccc2ncnc(NCc3ccc(F)c(F)c3)c2c1	inactive
COc1ccc(N2C(=O)CS(=O)(=O)C23C(=O)N(Cc2ccc(C)cc2)c2ccccc23)cc1Cl (centres undefined)	inactive
CCN1CCC(N(Cc2ccc(F)cc2)C(=O)Nc2cc(C)ccc2C)CC1	inactive
CCn1c(=O)cc(OCC(=O)Nc2cc(Cl)c(OC)cc2OC)c2ccccc21	inactive
Cc1ccc(S(=O)(=O)CC(=O)NC(C)c2ccccc2)cc1 (centres undefined)	inactive
N#C/C(=C(\O)CCl)c1nnc2n1CCCCC2	35.5 µM (active)
CC1=C(C(N)=O)C(c2ccc3c(c2)OCO3)n2nc(-c3cccc(C)c3)nc2N1 (centres undefined)	inactive
CCc1cccc(NC(=O)CN(c2ccc(C)c(C)c2)S(=O)(=O)c2ccsc2C(=O)OC)c1	inactive
COc1ccc(S(=O)(=O)NCC(c2ccco2)N2CCOCC2)cc1 (centres undefined)	inactive
O=C(Nc1nnc(C2=COCCO2)o1)c1ccc([N+](=O)[O-])s1	56.2 µM (active)
CC(CN1CCCCC1)c1ccccc1 (centres undefined)	3.98 µM (active)

SMILES	Potency
COc1ccc(CCNC(=O)c2cc3cccc4c3n2CC(C)S4)c(OC)c1OC (centres undefined)	inactive
COC(=O)c1ccc(Cn2c(SCC(=O)N(C)c3ccccc3)nc3ccccc32)cc1	inactive
O=C(CN1CCOCC1)Nc1cccc([N+](=O)[O-])c1	inactive
CC(OC(=O)c1cc2ccccc2o1)C(=O)Nc1ccc(N2CCOCC2)cc1 (centres undefined)	inactive
CCc1cc2c(cc(C(=O)OC)n2Cc2nc(-c3ccc(C)cc3)oc2C)s1	inactive
CCOc1cccc(-c2nn3c(-c4ccccn4)nnc3s2)c1	79.4 µM (active)
Cc1cc(C)cc(NC(=O)CCCc2nc(-c3ccccc3Cl)no2)c1	inactive
S=C(c1ccc(-c2ccccc2)o1)N1CCCCC1	20 µM (active)
CCn1c(SCC(=O)Nc2nccs2)nnc1-c1ccncc1	inactive
Cc1ccc(CN2C(=O)N/C(=C/c3cc(C)n(-c4ccccn4)c3C)C2=O)cc1	inactive
COc1ccc2nc(N3C(=O)C(O)=C(C(=O)c4ccco4)C3c3ccco3)sc2c1 (centres undefined)	0.794 µM (active)
COc1ccccc1CNS(=O)(=O)c1cc(Br)cc2c1N(C(C)=O)C(C)C2 (centres undefined)	inactive
Cc1ccc(-n2ncc(C(=O)N(C)Cc3ccccc3)c2-n2cccc2)cc1	inactive
O=C1c2ccccc2C2=Nc3ccccc3SC(c3ccccc3F)C12 (centres undefined)	14.1 µM (active)
CCn1c(SCC(=O)Nc2ccc3c(c2)OCCO3)nnc1-c1ccncc1	inactive
CCc1cc2c(cc3c(=O)n(CC(=O)NCc4cccc(Cl)c4)nc(CC)n32)s1	inactive
C=CCO/N=C/C1=C(O)C(C(=O)OC)C(C)(C)CC1=O (centres undefined)	79.4 µM (active)
COC(=O)c1ccc(Oc2nc(Nc3ccc(F)cc3)nc(N3CCCC3)n2)cc1	inactive
CCN(CC)c1ccc(/C=N/Nc2nc(C)cc(C)n2)c(O)c1	50.1 µM (active)
Cc1ccc(-c2nn3c(=O)cc(CN4CCN(C(=O)Nc5cccc(C(F)(F)F)c5)CC4)nc3s2)cc1	inactive
COc1cccc(-n2c(=O)c3c(C)c(C(=O)N(C)C)sc3n(Cc3cccc(C)c3)c2=O)c1	inactive
CCc1ccc(C(=O)CC2(O)C(=O)N(CCc3ccccc3)c3ccc(Br)cc32)cc1 (centres undefined)	inactive
CN(C)/C=C1/Nc2ccccc2C1=O	50.1 µM (active)
O=C(N/N=C\c1cccc(Br)c1)c1ccccc1-n1cccc1	inactive
c1ccc(C(=NNc2nc3ccccc3s2)c2ccccn2)cc1	31.6 µM (active)
Cc1ccc2[nH]c(C)c(CCNC(=O)NC3CCCCC3)c2c1	inactive

SMILES	Potency
CCNC(=O)Cn1nc(C)n2c(cc3c(OC)cccc32)c1=O	inactive
O=C(O)C1OC(C(=O)O)C2C1C(F)(F)C2(F)F (centres undefined)	28.2 µM (active)
CCN(CC)S(=O)(=O)c1ccc(NC(=O)c2cccnc2Cl)c(NC(=O)c2cccnc2Cl)c1	31.6 µM (active)
CCn1cc(C(=O)NCc2ccc(C)cc2)c(=O)c2cc(S(=O)(=O)N3CCc4ccccc4C3)ccc21	inactive
CN(C)Cc1c(C#N)c2ccccc2n1C	inactive
COCCCn1c(Cc2csc(Nc3cccc(Cl)c3)n2)nnc1SCC(=O)OC1CCCCC1	44.7 µM (active)
Cc1ccc(NC(=O)c2cn3c4c(ccc(Cl)c4c2=O)OC(C)C3)cc1C (centres undefined)	inactive
COc1ccc(OCCn2ccnc2C)cc1	1 µM (active)
COc1cc(/C=N/O)cc(Br)c1OS(=O)(=O)c1ccc(C)cc1	inactive
CCOc1cc(C2C(C(=O)OC(C)C)=C(C)NC3=C2C(=O)CCC3)cc([N+](=O)[O-])c1O (centres undefined)	inactive
Cc1c(NC(=O)C(C)(C)C)cccc1-c1nc2ccccc2s1	inactive
CCCOc1ccc(-c2cccc(NS(=O)(=O)c3ccccc3)c2)nn1	inactive
Cc1ccc(NC2=C(c3ccc(C(F)(F)F)cc3)C(=O)c3ccccc32)cc1F	inactive
Cc1cccc(C(=O)OC(C)CN2CCCC2)c1 (centres undefined)	inactive
CCOc1ccccc1C(=O)NC1(C(F)(F)F)C(=O)Nc2c1c(=O)[nH]c(=O)n2-c1ccc(F)cc1 (centres undefined)	inactive
CC(C)(C)c1ccc(C(=O)NCC(c2ccco2)S(=O)(=O)c2ccc(F)cc2)cc1 (centres undefined)	inactive
Cc1ccc(S(=O)(=O)N2CCC(N3CCCCCC3)CC2)cc1	0.891 µM (active)
C/C(=N/NC(=O)CC(=O)N/N=C(\C)c1ccc([N+](=O)[O-])cc1)c1ccc([N+](=O)[O-])cc1	inactive
COCCNC(=O)CSc1c(C)cnc2c1c(=O)n(C)c(=O)n2C	inactive
O=C1CC(c2ccccc2)=NN1c1ccc([N+](=O)[O-])cc1	39.8 µM (active)
COC(=O)c1ccccc1SC1CC(=O)N(c2cccc(C)c2)C1=O (centres undefined)	inactive
Cc1cccc(OCC(=O)NCC(=O)N/N=C/c2ccc(N(C)C)cc2)c1	inactive
Cc1cc(Nc2ccc(N3CCOCC3)cc2)c2cccc(C)c2n1	inactive
c1ccc2c(CCN3CCNC[C@H]3Cc3cccc4ccccc34)cccc2c1	56.2 µM (active)
Cc1cc(C)cc(NS(=O)(=O)c2ccc(-c3cc(C)no3)s2)c1	inactive
CCc1ccccc1N1C(=O)C2C3CC(=O)C(c4ccccc43)C2C1=O (centres undefined)	inactive

SMILES	Potency
CCn1cc2nc(SCc3ccccc3Cl)n(CCc3ccccc3)c(=O)c2n1	inactive
COc1cccc(NC(=O)N2CCN(C(=O)c3nsc4ccccc34)CC2)c1	inactive
CCCN(CCC)CCNC(=O)Cn1cnc2sc(C)c(S(=O)(=O)N3CCC(C)CC3)c2c1=O	inactive
Cc1cccc(NC(=O)N2CCC(CN3CCc4ccccc4C3)CC2)c1C	inactive
COc1ccc(Cl)cc1NC(=O)CCS(=O)(=O)c1ccc(Br)cc1	22.4 µM (active)
O=C(CCSCc1ccccc1F)N1CCN(c2ccc(Cl)cc2)CC1	inactive
CCOc1ccccc1NC(=O)CSc1ncc(S(=O)(=O)c2ccc(C(C)(C)C)cc2)c(=O)[nH]1	inactive
CCOc1ccc(NC(=O)c2cn(C3CCCCC3)c(=O)c3c2c2ccccc2n3C)cc1	inactive
COc1ccc(CNC(=O)CC2Oc3ccc(C)cc3NC2=O)cc1 (centres undefined)	inactive
N#Cc1ccccc1CN1C(=O)S/C(=C/c2cccn2-c2cccc(C(=O)O)c2)C1=O	56.2 µM (active)
Cc1cccc(C2c3[nH]c4ccccc4c3CCN2C(=O)c2cc(-c3cccn3C)n[nH]2)n1 (centres undefined)	56.2 µM (active)
COc1cc(C2C(C(=O)c3cccs3)=C(O)C(=O)N2CCN2CCOCC2)ccc1OCCC(C)C (centres undefined)	inactive
Cc1ccc(NC(=S)N(Cc2ccco2)C(C)c2cccs2)cc1 (centres undefined)	inactive
COc1cc(OC)c(OC)cc1/C=C/c1nc2cc3ccccc3cc2c(=O)n1-c1ccc(F)c(Cl)c1	inactive
CCN(C(=O)Cn1c(=O)nc(-c2ccccc2)c2cc(Cl)ccc21)c1cccc(C)c1	inactive
CNC(=O)NC(=O)CSc1nnc(-c2ccc(F)cc2)n1CC1CCCO1 (centres undefined)	inactive
COc1ccccc1-c1nnc(-c2ccc(F)cc2)o1	inactive
CCc1nc2onc(C)c2c(=O)n1CC(=O)O	inactive
CCOc1ccc(CNC(=O)CCc2c(C)nn(-c3ccc(N4CCCCC4)nn3)c2C)cc1	inactive
CCC(=O)Nc1cccc(-c2nc3cc(C)ccc3o2)c1	inactive
COc1ccccc1NC(=O)c1ccc2nc(N3C(=O)CCC3=O)sc2c1	inactive
CCN(CC)CCNC(=O)Cn1cnc2sc(C)c(S(=O)(=O)N3CCOCC3)c2c1=O	inactive
CCOC(=O)CNC(=O)c1cc2c(=O)n3cccc(C)c3nc2s1	inactive
C[C@H](NC(=O)c1nc[nH]c1C(=O)NCC(=O)OC(C)(C)C)c1ccccc1	inactive
COc1cc(Cl)ccc1Nc1ncc(C(=O)N2CCN(c3ccccc3OC)CC2)c2ccccc12	inactive
O=C(Nc1nc2ccc(F)cc2s1)c1nc(SCc2ccccc2F)ncc1Cl	inactive
